Assay results from PubChem BioAssay (EPA / NIEHS).
A structure can be active in one record and inactive in another. Activity calls are given as the source filed them. Rule for the calls: active = hit-call score of the fitted dose curve at least 0.9, where 1 is the maximum; inactive = score below 0.9.

Columns and labels:
[1] = ATG_GLI_CIS: Attagene CIS-FACTORIAL HepG2 Assay for human Zinc Finger Protein GLI1 (AID 2282945); settings: HepG2, Attagene cis-factorial reporter mRNA, GLI element; actives raise or lower the signal
Procedure, shortened: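 Bidirectional curve fits relative to DMSO, using reporter mRNA levels from RT-PCR plus capillary electrophoresis. Cells were HepG2 transiently carrying cis-regulated reporter constructs, harvested 24 h after dosing.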

[2] = molecular target: Bile acid receptor (Homo sapiens) (UniProt Q96RI1); assay: ATG_IR1_CIS: Attagene CIS-FACTORIAL HepG2 Assay for human Nuclear Receptor Subfamily 1 Group H Member 4 (NR1H4), IR1 submotif (AID 2282946); settings: IR1 reporter transcription, actives raise or lower the signal
Sequence of Bile acid receptor (Homo sapiens) (Q96RI1 whole entry, looked up): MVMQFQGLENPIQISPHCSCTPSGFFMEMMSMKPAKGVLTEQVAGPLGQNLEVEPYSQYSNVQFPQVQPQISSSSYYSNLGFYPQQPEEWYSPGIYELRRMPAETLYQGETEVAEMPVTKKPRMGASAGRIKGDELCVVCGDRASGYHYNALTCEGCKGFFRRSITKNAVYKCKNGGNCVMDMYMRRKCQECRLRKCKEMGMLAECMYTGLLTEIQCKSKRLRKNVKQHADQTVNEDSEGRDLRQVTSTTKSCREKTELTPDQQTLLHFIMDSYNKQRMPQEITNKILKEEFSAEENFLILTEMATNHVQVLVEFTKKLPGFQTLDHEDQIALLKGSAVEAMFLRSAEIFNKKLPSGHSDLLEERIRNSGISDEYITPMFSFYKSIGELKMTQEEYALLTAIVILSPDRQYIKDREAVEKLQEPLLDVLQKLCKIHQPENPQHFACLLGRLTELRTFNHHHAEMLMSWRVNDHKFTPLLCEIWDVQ
Procedure, shortened: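 HepG2 cells transiently transfected with multiplexed cis-element reporter units read endogenous transcription factor activity. After 24 h compound exposure, reporter mRNA was quantified by RT-PCR, fluorescent labelling, HpaI digestion and capillary electrophoresis; bidirectional fitting versus DMSO baseline.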

[3] = ATG_GRE_CIS: Attagene CIS-FACTORIAL HepG2 Assay for human Glucocorticoid Response Elements (GRE) (AID 2282947); settings: HepG2 GRE cis-reporter, Attagene multiplex mRNA; actives raise or lower the signal
Procedure, shortened: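 Reporter transcripts read by RT-PCR with capillary electrophoresis fluorescence after a 24 h chemical exposure of HepG2 cells transiently transfected with multiple cis-element reporter units. Gain or loss fitted against DMSO.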

[4] = ATG_ISRE_CIS: Attagene CIS-FACTORIAL HepG2 Assay for human Interferon Regulatory Factor 1 (IRF1) binding to an Interferon-Stimulated Response Element (ISRE) (AID 2282948); settings: HepG2 ISRE cis-reporter (Attagene), mRNA transcription readout; actives raise or lower the signal
Procedure, shortened: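 Signal reflects induction or loss of ISRE-linked reporter mRNA in transiently transfected HepG2 cells after a 24 h treatment, detected by fluorescent RT-PCR fragments on capillary electrophoresis and normalised to DMSO.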

[5] = ATG_M_32_CIS: Attagene CIS-FACTORIAL HepG2 Assay for M32 Transcription Factor (Internal Marker) (AID 2282949); settings: HepG2 Attagene cis-factorial M32 reporter, mRNA; actives raise or lower the signal;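 note: background control marker of the multiplexed CIS panel rather than a real target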
Procedure, shortened: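 HepG2 transfectants (cis-regulated reporter transcription units) dosed 24 h. Reporter mRNA by RT-PCR plus CE, analysed as gain or loss relative to DMSO.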

[6] = ATG_M_06_CIS: Attagene CIS-FACTORIAL HepG2 Assay for M06 Transcription Factor (Internal Marker) (AID 2282950); settings: HepG2 Attagene CIS-FACTORIAL M06 internal marker reporter; actives raise or lower the signal
Procedure, shortened: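 Cells (HepG2, transiently carrying cis-driven reporter units) receive chemical for 24 h before RNA isolation. Reporter cDNA is PCR-amplified, FAM-labelled by primer extension, HpaI-digested and sized on a capillary analyser.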

[7] = molecular target: Hypoxia-inducible factor 1-alpha (Homo sapiens) (UniProt Q16665); assay: ATG_HIF1a_CIS: Attagene CIS-FACTORIAL HepG2 Assay for human Hypoxia Inducible Factor 1 (HIF1A) (AID 2282951); settings: HepG2 Attagene cis-factorial HIF1a reporter transcription; actives raise or lower the signal
Sequence of Hypoxia-inducible factor 1-alpha (Homo sapiens) (Q16665 whole entry, looked up): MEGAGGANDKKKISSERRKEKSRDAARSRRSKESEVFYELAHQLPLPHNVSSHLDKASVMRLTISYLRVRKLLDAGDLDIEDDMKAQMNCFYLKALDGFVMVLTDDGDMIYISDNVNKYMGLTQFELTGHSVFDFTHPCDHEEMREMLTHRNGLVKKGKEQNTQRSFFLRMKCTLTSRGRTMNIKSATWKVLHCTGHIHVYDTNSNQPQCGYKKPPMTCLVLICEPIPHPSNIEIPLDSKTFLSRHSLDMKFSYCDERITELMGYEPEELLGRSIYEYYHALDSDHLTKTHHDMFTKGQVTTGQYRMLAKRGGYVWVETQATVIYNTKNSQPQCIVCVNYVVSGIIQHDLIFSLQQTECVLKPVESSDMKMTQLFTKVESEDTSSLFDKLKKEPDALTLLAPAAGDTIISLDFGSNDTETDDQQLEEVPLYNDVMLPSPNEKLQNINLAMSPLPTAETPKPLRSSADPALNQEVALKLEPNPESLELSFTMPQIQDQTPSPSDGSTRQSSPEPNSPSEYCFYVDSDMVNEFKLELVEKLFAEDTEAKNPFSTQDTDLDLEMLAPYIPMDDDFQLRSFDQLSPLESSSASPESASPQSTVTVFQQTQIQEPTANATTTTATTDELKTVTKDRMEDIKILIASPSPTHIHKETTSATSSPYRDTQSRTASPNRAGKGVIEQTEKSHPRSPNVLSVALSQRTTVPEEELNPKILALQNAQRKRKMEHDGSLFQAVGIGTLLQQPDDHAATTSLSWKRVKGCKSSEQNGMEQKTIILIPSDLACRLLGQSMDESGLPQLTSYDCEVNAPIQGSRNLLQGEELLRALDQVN
Procedure, shortened: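 Endogenous-TF cis reporter readout, human HepG2 cells, 24 h incubation; mRNA detected via RT-PCR and capillary electrophoresis fluorescence; DMSO-normalised bidirectional fitting.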

[8] = molecular target: Heat shock factor protein 1 (Homo sapiens) (UniProt Q00613); assay: ATG_HSE_CIS: Attagene CIS-FACTORIAL HepG2 Assay for human Heat Shock Transcription Factor 1 (HSE) (AID 2282953); settings: HepG2 HSE cis-reporter, Attagene RNA transcription; actives raise or lower the signal
Sequence of Heat shock factor protein 1 (Homo sapiens) (Q00613 whole entry, looked up): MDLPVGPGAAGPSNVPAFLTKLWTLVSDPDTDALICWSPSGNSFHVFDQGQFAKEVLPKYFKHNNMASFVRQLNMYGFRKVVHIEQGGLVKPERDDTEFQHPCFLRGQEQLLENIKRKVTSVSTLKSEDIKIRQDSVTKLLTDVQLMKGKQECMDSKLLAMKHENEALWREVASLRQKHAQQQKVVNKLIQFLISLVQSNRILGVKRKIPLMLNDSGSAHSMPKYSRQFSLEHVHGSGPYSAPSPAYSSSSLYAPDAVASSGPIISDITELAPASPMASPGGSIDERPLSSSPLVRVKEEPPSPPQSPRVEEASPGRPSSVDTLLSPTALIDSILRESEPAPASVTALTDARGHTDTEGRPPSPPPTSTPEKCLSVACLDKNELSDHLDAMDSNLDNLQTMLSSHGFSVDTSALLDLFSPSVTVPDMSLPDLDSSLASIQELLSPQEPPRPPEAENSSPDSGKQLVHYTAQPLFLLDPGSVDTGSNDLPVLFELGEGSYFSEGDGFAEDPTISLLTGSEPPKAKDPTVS
Procedure, shortened: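 Liver-derived HepG2 cells carry transiently introduced multiple reporter units governed by cis promoters. Reporter RNA measured 24 h post-dose through reverse transcription, PCR amplification, fluorescent labelling and capillary electrophoresis, normalised to DMSO.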

[9] = ATG_MRE_CIS: Attagene CIS-FACTORIAL HepG2 Assay for human Metal Responsive Element (MRE) (AID 2282954); settings: HepG2 MRE cis-reporter transcription, Attagene multiplex; actives raise or lower the signal
Procedure, shortened: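 Endogenous MRE-dependent transcription read as reporter mRNA in transiently transfected human HepG2 cells at 24 h. RNA reverse-transcribed, PCR-amplified, labelled and resolved by capillary electrophoresis; gain or loss relative to DMSO.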

[10] = ATG_PBREM_CIS: Attagene CIS-FACTORIAL HepG2 Assay for human Phenobarbital-responsive Enhancer Module (PBREM) (AID 2282955); settings: HepG2 PBREM cis-reporter, Attagene multiplexed transcription; actives raise or lower the signal
Procedure, shortened: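 Readout: reporter mRNA, fluorescent RT-PCR fragments separated by capillary electrophoresis. System: HepG2 transiently transfected with cis-regulated reporter units. Exposure: 24 h. Analysis: bidirectional, DMSO baseline.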

[11] = molecular target: Paired box protein Pax-6 (Homo sapiens) (UniProt P26367); assay: ATG_Pax6_CIS: Attagene CIS-FACTORIAL HepG2 Assay for human Paired Box 6 (PAX6) (AID 2282956); settings: HepG2 CIS-FACTORIAL PAX6 reporter transcription, RNA readout; actives raise or lower the signal
Sequence of Paired box protein Pax-6 (Homo sapiens) (P26367 whole entry, looked up): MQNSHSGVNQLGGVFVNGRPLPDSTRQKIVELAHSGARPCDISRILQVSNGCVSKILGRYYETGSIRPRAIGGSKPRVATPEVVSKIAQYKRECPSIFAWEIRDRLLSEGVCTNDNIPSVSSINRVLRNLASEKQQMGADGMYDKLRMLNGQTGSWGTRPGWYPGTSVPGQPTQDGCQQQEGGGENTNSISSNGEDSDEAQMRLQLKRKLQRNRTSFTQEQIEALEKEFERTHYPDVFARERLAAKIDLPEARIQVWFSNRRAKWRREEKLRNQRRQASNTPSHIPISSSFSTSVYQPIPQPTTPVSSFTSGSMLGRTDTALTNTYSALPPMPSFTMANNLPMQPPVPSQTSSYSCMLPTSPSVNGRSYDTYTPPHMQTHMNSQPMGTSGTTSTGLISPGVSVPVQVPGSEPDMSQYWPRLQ
Procedure, shortened: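 Values derive from bidirectional curve fitting of reporter mRNA signal relative to DMSO. HepG2 cells bearing transfected cis-regulated MRTUs were exposed for 24 h; transcripts were read by RT-PCR and capillary electrophoresis.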

[12] = ATG_PXRE_CIS: Attagene CIS-FACTORIAL HepG2 Assay for human Pregnane X Receptor Element (PXRE) (AID 2282957); settings: HepG2 Attagene CIS-FACTORIAL PXRE reporter, mRNA; actives raise or lower the signal
Procedure, shortened: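 Endogenous transcription factor activity in HepG2 was gauged through induction of reporter mRNA driven by a cis-regulating promoter element, sampled 24 h post-treatment. Activity was fitted in both directions against DMSO negative control.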

[13] = ATG_PPRE_CIS: Attagene CIS-FACTORIAL HepG2 Assay for human Peroxisome Proliferator-activated Response Element (PPRE) (AID 2282958); settings: HepG2 PPRE cis-element reporter, Attagene transcription factor profiling; actives raise or lower the signal
Procedure, shortened: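 After human HepG2 hepatoma cells were transiently transfected with cis-promoter reporter constructs, they were exposed to test chemicals for 24 hours. Reporter RNA was then reverse-transcribed, PCR-amplified, FAM-labeled, HpaI-digested and quantified by capillary electrophoresis.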

[14] = ATG_RORE_CIS: Attagene CIS-FACTORIAL HepG2 Assay for human RAR-related Orphan Receptor Element (RORE) (AID 2282959); settings: HepG2 Attagene cis-factorial RORE reporter, mRNA; actives raise or lower the signal
Procedure, shortened: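 Measured here: transcript induction of a cis-regulated reporter in HepG2 cells transiently transfected via FuGene 6. After 24 h, RNA was processed by RT-PCR and fluorescent capillary electrophoresis; DMSO defined baseline activity.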

[15] = ATG_Sox_CIS: Attagene CIS-FACTORIAL HepG2 Assay for human SRY-box transcription factor (SOX) (AID 2282960); settings: HepG2 Attagene cis-factorial SOX reporter, mRNA; actives raise or lower the signal
Procedure, shortened: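 Using transiently transfected HepG2 cells, reporter transcription driven by cis elements was assessed 24 h after dosing. Signal was fluorescence of capillary-separated RT-PCR products, with DMSO defining baseline activity.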

[16] = molecular target: Transcription factor Sp1 (Homo sapiens) (UniProt P08047); assay: ATG_Sp1_CIS: Attagene CIS-FACTORIAL HepG2 Assay for human Specificity Protein 1 (Sp1) (AID 2282961); settings: HepG2 Sp1 cis-reporter transcription, actives raise or lower the signal
Sequence of Transcription factor Sp1 (Homo sapiens) (P08047 whole entry, looked up): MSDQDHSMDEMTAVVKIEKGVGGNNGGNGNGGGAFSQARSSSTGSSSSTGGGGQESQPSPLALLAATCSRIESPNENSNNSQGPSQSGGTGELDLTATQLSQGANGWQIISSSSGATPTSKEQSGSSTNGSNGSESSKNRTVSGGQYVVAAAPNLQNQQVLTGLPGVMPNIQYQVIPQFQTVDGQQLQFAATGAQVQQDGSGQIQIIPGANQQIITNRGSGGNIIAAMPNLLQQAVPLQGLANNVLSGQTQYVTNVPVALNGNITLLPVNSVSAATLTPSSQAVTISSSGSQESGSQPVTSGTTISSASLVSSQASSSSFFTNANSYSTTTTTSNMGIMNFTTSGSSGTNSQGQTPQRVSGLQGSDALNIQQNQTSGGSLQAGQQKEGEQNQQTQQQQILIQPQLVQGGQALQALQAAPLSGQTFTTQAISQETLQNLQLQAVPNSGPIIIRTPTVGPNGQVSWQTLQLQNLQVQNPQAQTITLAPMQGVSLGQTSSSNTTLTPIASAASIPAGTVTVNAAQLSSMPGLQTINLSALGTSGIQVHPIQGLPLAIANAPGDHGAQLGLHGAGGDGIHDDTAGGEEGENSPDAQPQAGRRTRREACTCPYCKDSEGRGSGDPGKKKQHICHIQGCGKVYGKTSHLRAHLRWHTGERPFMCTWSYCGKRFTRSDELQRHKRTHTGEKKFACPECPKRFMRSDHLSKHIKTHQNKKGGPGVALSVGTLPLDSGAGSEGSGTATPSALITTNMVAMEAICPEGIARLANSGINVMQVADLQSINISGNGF
Procedure, shortened: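 After transient transfection of HepG2 cells with cis-promoter reporter units and 24 h chemical treatment, reporter transcripts were quantified by RT-PCR and capillary electrophoresis fluorescence. Gain- and loss-of-signal fitted against DMSO.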

[17] = ATG_SREBP_CIS: Attagene CIS-FACTORIAL HepG2 Assay for human Sterol Regulatory Element Binding (SREBP) (AID 2282962); settings: HepG2 Attagene cis-factorial SREBP reporter, mRNA; actives raise or lower the signal
Procedure, shortened: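 Values derive from bidirectional curve fitting with DMSO as baseline. The underlying measurement is reporter mRNA from cis-element-regulated units in transiently transfected HepG2, quantified by RT-PCR and capillary electrophoresis after 24 h exposure.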

[18] = molecular target: Signal transducer and activator of transcription 3 (Homo sapiens) (UniProt P40763); assay: ATG_STAT3_CIS: Attagene CIS-FACTORIAL HepG2 Assay for human Signal Transducer and Activator of Transcription 3 (STAT3) (AID 2282963); settings: HepG2, Attagene cis-factorial STAT3 reporter transcription; actives raise or lower the signal
Sequence of Signal transducer and activator of transcription 3 (Homo sapiens) (P40763 whole entry, looked up): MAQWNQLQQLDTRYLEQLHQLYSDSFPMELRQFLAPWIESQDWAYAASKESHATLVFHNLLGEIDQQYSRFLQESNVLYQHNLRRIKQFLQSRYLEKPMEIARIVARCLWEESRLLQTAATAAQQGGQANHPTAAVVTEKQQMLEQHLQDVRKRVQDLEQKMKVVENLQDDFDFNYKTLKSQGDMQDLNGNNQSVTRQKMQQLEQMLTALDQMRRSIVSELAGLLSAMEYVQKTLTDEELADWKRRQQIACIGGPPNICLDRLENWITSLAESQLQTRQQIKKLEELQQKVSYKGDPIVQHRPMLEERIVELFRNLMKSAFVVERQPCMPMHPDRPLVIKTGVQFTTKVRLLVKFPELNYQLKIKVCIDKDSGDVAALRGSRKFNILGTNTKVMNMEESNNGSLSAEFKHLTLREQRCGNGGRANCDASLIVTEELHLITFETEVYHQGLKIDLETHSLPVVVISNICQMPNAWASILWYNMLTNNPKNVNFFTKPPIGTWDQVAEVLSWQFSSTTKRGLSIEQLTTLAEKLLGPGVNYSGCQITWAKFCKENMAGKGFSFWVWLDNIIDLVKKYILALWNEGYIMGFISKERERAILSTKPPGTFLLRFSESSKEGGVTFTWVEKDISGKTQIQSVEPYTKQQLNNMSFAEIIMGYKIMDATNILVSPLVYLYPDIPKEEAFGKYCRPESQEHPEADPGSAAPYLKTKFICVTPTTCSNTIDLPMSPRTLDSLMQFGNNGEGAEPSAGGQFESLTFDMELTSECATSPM
Procedure, shortened: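 Readout is reporter transcript quantified by RT-PCR and capillary electrophoresis, with 6-FAM primer extension and HpaI digestion. Total RNA is taken 24 h after dosing transiently transfected HepG2 carrying cis-regulated reporter units. Bidirectional fit against DMSO.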

[19] = ATG_TA_CIS: Attagene CIS-FACTORIAL HepG2 Assay for human TA Basal Promoter (AID 2282964); settings: HepG2 Attagene CIS-factorial TA basal promoter reporter; actives raise or lower the signal
Procedure, shortened: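 Background internal-marker endpoint from a 52-component HepG2 cis-reporter panel. Cells treated 24 h; reporter transcripts quantified via RT-PCR and CE fluorescence against DMSO baseline.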

[20] = molecular target: Hepatocyte nuclear factor 6 (Homo sapiens) (UniProt Q9UBC0); assay: ATG_HNF6_CIS: Attagene CIS-FACTORIAL HepG2 Assay for human Hepatocyte Nuclear Factor 6 (HNF6) (AID 2282952); settings: HepG2 Attagene cis-factorial HNF6 reporter transcription; actives raise or lower the signal
Sequence of Hepatocyte nuclear factor 6 (Homo sapiens) (Q9UBC0 whole entry, looked up): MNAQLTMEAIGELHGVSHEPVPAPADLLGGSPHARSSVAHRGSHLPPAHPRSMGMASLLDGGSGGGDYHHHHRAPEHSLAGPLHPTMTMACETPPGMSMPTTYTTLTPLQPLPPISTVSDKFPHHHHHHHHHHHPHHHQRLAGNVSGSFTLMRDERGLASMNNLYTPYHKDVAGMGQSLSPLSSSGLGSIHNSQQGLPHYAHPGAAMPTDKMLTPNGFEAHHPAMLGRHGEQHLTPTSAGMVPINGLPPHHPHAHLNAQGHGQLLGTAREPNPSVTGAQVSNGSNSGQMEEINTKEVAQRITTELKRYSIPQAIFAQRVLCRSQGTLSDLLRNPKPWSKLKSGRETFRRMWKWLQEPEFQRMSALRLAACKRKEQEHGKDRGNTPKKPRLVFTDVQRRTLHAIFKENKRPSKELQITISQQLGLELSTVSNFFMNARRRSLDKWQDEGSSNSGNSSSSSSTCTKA
Procedure, shortened: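 Endogenous transcription factor activity in human HepG2 liver cells was captured through cis-regulated reporter constructs. After 24 h treatment, reporter mRNA was measured by RT-PCR with capillary electrophoresis, and activity was fitted in both directions relative to DMSO.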

Measured: AC50

FC(F)(F)c1ccc(Cl)cc1
not listed: [20]
inactive: all other assays above

NNC(N)=S
not listed: [20]
inactive: all other assays above

N#Cc1ccc(O)cc1
not listed: [10]
inactive: all other assays above

C=CC(=O)OCC(CC)(COC(=O)C=C)COC(=O)C=C
active: [2] 8.23 µM | [4] 42.4 µM | [9] 9.05 µM | [11] 15.5 µM | [16] 26.2 µM | [17] 27 µM
not listed: [20]
inactive: all other assays above

CCN(CC)c1ccccc1
not listed: [10] | [13]
inactive: all other assays above

C/C(=N\NC(=O)Nc1cc(F)cc(F)c1)c1ncccc1C(=O)O
active: [12] 172 µM
inactive: [1] | [2] | [3] | [4] | [5] | [6] | [7] | [8] | [9] | [10] | [11] | [12] | [14] | [15] | [16] | [17] | [18] | [19]

CC(O)C(F)(F)C(F)(F)F (configuration not stated)
not listed: [10]
inactive: all other assays above
